Records with an inconclusive call do not appear. A call without a number means that no potency is given here. Unmarked numbers belong to inactive results. The source made the active and inactive calls. Unless noted, calls follow the shape of the dose curve; as a rule, active = well fitted cell-killing curve with a large enough effect in the repeat runs; inconclusive = weak or mixed curves, or effect the other way; inactive = flat fitted curve, though single readings scatter.

Estrogen receptor beta (Homo sapiens), sequence (Q92731 whole entry, looked up): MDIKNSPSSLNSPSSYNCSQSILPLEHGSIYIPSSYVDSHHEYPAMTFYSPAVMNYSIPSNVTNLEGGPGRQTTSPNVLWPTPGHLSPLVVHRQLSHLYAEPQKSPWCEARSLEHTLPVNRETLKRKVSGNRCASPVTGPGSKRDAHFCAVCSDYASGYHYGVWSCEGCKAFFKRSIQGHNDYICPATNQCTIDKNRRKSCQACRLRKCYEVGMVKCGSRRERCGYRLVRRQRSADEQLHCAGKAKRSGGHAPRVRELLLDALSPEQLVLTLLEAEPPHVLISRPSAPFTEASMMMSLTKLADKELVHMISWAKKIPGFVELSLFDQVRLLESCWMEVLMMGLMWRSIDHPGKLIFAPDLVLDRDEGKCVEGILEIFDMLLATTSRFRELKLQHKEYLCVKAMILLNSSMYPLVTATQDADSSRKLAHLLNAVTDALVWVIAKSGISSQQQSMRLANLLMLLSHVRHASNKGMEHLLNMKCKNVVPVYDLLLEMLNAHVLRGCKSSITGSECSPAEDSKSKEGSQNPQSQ

The first assay addresses Estrogen receptor beta (Homo sapiens) (UniProt Q92731). Briefly: qHTS assay to identify small molecule antagonists of the estrogen receptor beta (ER-beta) signaling pathway (AID 1259378; active = well fitted inhibition curve with a large enough effect in the signal ratio in the repeat runs, not every such curve was filed as active; the % refers to the signal ratio). To be noted: ER-beta-UAS-bla HEK293T, beta-lactamase FRET ratio, 16 h; series mostly up to 92.4 µM. The procedure, abridged: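 ER-beta-UAS-bla HEK293T cells in 2% charcoal-stripped FBS medium treated with compound plus 1nM final 17-beta-estradiol for 16 hr at 37C. Beta-lactamase reporter read by FRET substrate fluorescence after 2 hours at room temperature.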
In general terms: In qHTS, concentration-response curves come from the screen itself.
In the case of `CC(CCc1ccc2c(c1)OCO2)NN` (stereo unspecified), the Potency entry was “inactive”.
Same read-out and setting: the entry for `Cc1cc(S(=O)(=O)O)ccc1N=Nc1c(O)ccc2ccccc12` is “inactive”.
On the same count and under the same terms, the entry for `O=C(O)c1ccc(CO)o1` is “inactive”.
Same read-out and setting: the entry for `COC(OC)(C(=O)c1ccccc1)c1ccccc1` is “inactive”.
As for `Cc1nc2ccccc2s1`, the Potency entry was “inactive”.
The same measure, in the same setting: the entry for `CCOCCn1c(C2CCN(CCc3ccc(C(C)(C)C(=O)O)cc3)CC2)nc2ccccc21` is “inactive”; for `CC(=O)Nc1ccc(N)cc1` it is “inactive”; for `CCn1nc(C)c2c1C(=O)NCC(c1ccc(O)cc1)=N2` it is “inactive”.

Test system in another assay: not listed separately
Put plainly: qHTS assay to identify small molecule agonists of the androgen receptor (AR) signaling pathway in the presence of an antagonist - cell viability counter screen (AID 1259379). Also: nearly all actives have a fitted effect of over 25% in size. Also: potency is read from the fitted curve at half-maximal effect.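 As to activity change, negative = cytotoxicity: MDA-kb2 human breast cancer cells carrying an MMTV luciferase reporter.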 To be noted: MDA-kb2 viability, CellTiter-Fluor, 16 h; series mostly up to 92.4 µM. A digest of the protocol:
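Nilutamide-containing (3.0uM final) MDA-kb2 cultures, 3,000 cells/well, were treated with compounds across 15 concentrations. After 16 hr at 37C with no CO2, cell viability was determined by CellTiter-Fluor fluorescence in the luciferase assay wells.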
Take `CC(CCc1ccc2c(c1)OCO2)NN` (stereo unspecified): the Potency result was “inactive”.
On the same count and under the same terms, the entry for `CC(C)c1nnc2ccc(-c3ocnc3-c3cc(F)ccc3F)cn12` is “inactive”.
On to `Cc1cc(S(=O)(=O)O)ccc1N=Nc1c(O)ccc2ccccc12`, for which the Potency was 30.6 µM (active).
`OC/C(Br)=C(\Br)CO`: the Potency entry is “inactive”.
Still for that read-out and setting: the entry for `CN1CCCN=C1/C=C/c1cccs1` is “inactive”.
On to `CC1(C)C(=O)N(Br)C(=O)N1Cl`, for which the Potency entry is “inactive”.
As to `CCC(C(=O)OCCOCCN(CC)CC)c1ccccc1` (stereo unspecified), the Potency result was “inactive”.
Same read-out and setting: the entry for `O=C(O)c1cccc(O)c1` is “inactive”; for `NC(=O)Nc1ccc(Cl)cc1` it is “inactive”; for `O=C(O)c1ccc(CO)o1` it is “inactive”.
On the same count and under the same terms, the entry for `CCCCCCOC(=O)C(C)C` is “inactive”; for `CCCCCCCCCCCC[N+](C)(C)CCCS(=O)(=O)[O-]` it is “inactive”; for `CCCOCCOCCO` it is “inactive”.
On the same count and under the same terms, the entry for `Cn1c(=O)c2c(ncn2CC(=O)O)n(C)c1=O` is “inactive”.
As for `CC#N`, the Potency entry is “inactive”.
The same measure, in the same setting: the entry for `CO[C@H]1O[C@H](CO)[C@@H](O)[C@H](O)[C@H]1O` is “inactive”; for `CCOC(=O)C(C)Oc1ccc(Oc2nc3ccc(Cl)cc3o2)cc1` (stereo unspecified) it is “inactive”.
Same read-out and setting: the entry for `Cc1oncc1C(=O)Nc1ccc(C(F)(F)F)cc1` is “inactive”.
Turning to `CC1CN(c2cc3c(cc2F)c(=O)c(C(=O)O)cn3-c2ccc(F)cc2F)CCN1` (stereo unspecified), the activity change, negative = cytotoxicity was 0.826% [at 8.39 µM].
In the case of `COC(OC)(C(=O)c1ccccc1)c1ccccc1`, the Potency entry is “inactive”.
The same measure, in the same setting: the entry for `Cc1nc2ccccc2s1` is “inactive”.
On the same count and under the same terms, the entry for `CCOCCn1c(C2CCN(CCc3ccc(C(C)(C)C(=O)O)cc3)CC2)nc2ccccc21` is “inactive”; for `CC(=O)Nc1ccc(N)cc1` it is “inactive”; for `CCC(=O)OC/C=C/c1ccccc1` it is “inactive”.
In the case of `CN1CCN(c2c(F)cc3c(=O)c(C(=O)O)cn4c3c2OCN4C)CC1`, the activity change, negative = cytotoxicity was 0.471% [at 19 µM].
In the case of `CCC(C)=O`, the Potency entry was “inactive”.
Still for that read-out and setting: the entry for `O=S(=O)(c1ccccc1)c1ccc(Cl)cc1` is “inactive”; for `O=C(CCC1CCN(Cc2ccccc2)CC1)c1ccc2c(c1)NCCCC2` it is 29.8 µM (active).
Same read-out and setting: the entry for `CCn1nc(C)c2c1C(=O)NCC(c1ccc(O)cc1)=N2` is “inactive”; for `CCc1nn(CCCN2CCN(c3cccc(Cl)c3)CC2)c(=O)n1CCOc1ccccc1` it is 29.8 µM (active).
As to `C[Si](NC1CCCCC1)(NC1CCCCC1)NC1CCCCC1`, the Potency entry was “inactive”.
The same measure, in the same setting: the entry for `CC(C)(C)C(=O)C(Oc1ccc(Cl)cc1)n1ccnc1` (stereo unspecified) is “inactive”; for `Cc1cc2nc3ccc(=[N+](C)C)cc-3sc2cc1N` it is 3.76 µM (active).
Still for that read-out and setting: the figure for `CN(C)C(=O)Nc1ccc(Oc2ccc(Cl)cc2)cc1` is 54.5 µM (active); for `Nc1nc(Cl)nc2c1ncn2[C@@H]1O[C@H](CO)[C@@H](O)[C@@H]1F` it is “inactive”; for `CCOc1cc(N)c(Cl)cc1C(=O)NCC1CN(Cc2ccc(F)cc2)CCO1` (stereo unspecified) it is “inactive”.
`CC(=O)OCC(=O)[C@H]1CC[C@H]2[C@@H]3CCC4=CC(=O)CC[C@]4(C)[C@H]3CC[C@]12C`: the Potency result is “inactive”.
Still for that read-out and setting: the entry for `Cc1cc(OI)c(C(C)C)cc1-c1cc(C(C)C)c(OI)cc1C` is “inactive”.

Test system in the next assay: not listed separately
Briefly: qHTS assay to identify small molecule agonists of the estrogen receptor beta (ER-beta) signaling pathway - cell viability counter screen (AID 1259380). Also: nearly all actives have a fitted effect of over 30% in size. Also: potency is read from the fitted curve at half-maximal effect. To be noted: ER-beta-bla HEK293T viability, CellTiter-Glo luminescence, 16 h; series mostly up to 92.4 µM. A digest of the protocol: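 Steps: plate ER-beta-UAS-bla HEK293T cells, rest 6 hr; add compounds in DMSO; incubate 16 hr at 37C, 5% CO2; add FRET substrate 2 hr; add CellTiter-Glo, wait 30 min at room temperature; read luminescence.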
`CC(CCc1ccc2c(c1)OCO2)NN` (stereo unspecified): the Potency entry was “inactive”.
For the compound `Cc1cc(S(=O)(=O)O)ccc1N=Nc1c(O)ccc2ccccc12`, the Potency entry is “inactive”.
The same measure, in the same setting: the entry for `OC/C(Br)=C(\Br)CO` is “inactive”; for `CN1CCCN=C1/C=C/c1cccs1` it is “inactive”.
Still for that read-out and setting: the entry for `CC1(C)C(=O)N(Br)C(=O)N1Cl` is “inactive”; for `O=C(O)c1cccc(O)c1` it is “inactive”.
Same read-out and setting: the entry for `NC(=O)Nc1ccc(Cl)cc1` is “inactive”.
Regarding `O=C(O)c1ccc(CO)o1`, the Potency result is “inactive”.
The same measure, in the same setting: the entry for `CCCOCCOCCO` is “inactive”; for `Cc1cc(O)c2c(O)c3c(O)cccc3cc2c1` it is “inactive”; for `CC#N` it is “inactive”.
Same read-out and setting: the entry for `CO[C@H]1O[C@H](CO)[C@@H](O)[C@H](O)[C@H]1O` is “inactive”.
With `CCOC(=O)C(C)Oc1ccc(Oc2nc3ccc(Cl)cc3o2)cc1` (stereo unspecified), the Potency result was “inactive”.
Same read-out and setting: the entry for `Cc1oncc1C(=O)Nc1ccc(C(F)(F)F)cc1` is “inactive”; for `COC(OC)(C(=O)c1ccccc1)c1ccccc1` it is “inactive”.
On the same count and under the same terms, the entry for `O=c1[nH]c2ccc(S(=O)CCN3CCC(Cc4ccc(F)cc4)CC3)cc2o1` (stereo unspecified) is “inactive”; for `Cc1nc2ccccc2s1` it is “inactive”.
On the same count and under the same terms, the entry for `CCOCCn1c(C2CCN(CCc3ccc(C(C)(C)C(=O)O)cc3)CC2)nc2ccccc21` is “inactive”.
Take `CC(=O)Nc1ccc(N)cc1`: the Potency result is “inactive”.
In the case of `CCC(=O)OC/C=C/c1ccccc1`, the Potency result was “inactive”.
As to `CN1CCN(c2c(F)cc3c(=O)c(C(=O)O)cn4c3c2OCN4C)CC1`, the activity change, negative = cytotoxicity is 3.44% [at 19 µM].
For the compound `CCC(C)=O`, the Potency result is “inactive”.
As for `O=S(=O)(c1ccccc1)c1ccc(Cl)cc1`, the Potency entry was “inactive”.
`CCn1nc(C)c2c1C(=O)NCC(c1ccc(O)cc1)=N2`: the Potency result was “inactive”.
In the case of `C[Si](NC1CCCCC1)(NC1CCCCC1)NC1CCCCC1`, the Potency was 27.3 µM (active).
Still for that read-out and setting: the figure for `CC(C)(C)C(=O)C(Oc1ccc(Cl)cc1)n1ccnc1` (stereo unspecified) is 1.19 µM (active).
On the same count and under the same terms, the figure for `Cc1cc2nc3ccc(=[N+](C)C)cc-3sc2cc1N` is 4.22 µM (active); for `CN(C)C(=O)Nc1ccc(Oc2ccc(Cl)cc2)cc1` it is “inactive”; for `CCOc1cc(N)c(Cl)cc1C(=O)NCC1CN(Cc2ccc(F)cc2)CCO1` (stereo unspecified) it is 2.37 µM (active).
Still for that read-out and setting: the entry for `Cc1cc(OI)c(C(C)C)cc1-c1cc(C(C)C)c(OI)cc1C` is “inactive”.

(Values after PubChem BioAssay (Tox21).)
